The target of experiment [1] is Paired box protein Pax-6 (Homo sapiens) (UniProt P26367). Nature of the experiment: ATG_Pax6_CIS: Attagene CIS-FACTORIAL HepG2 Assay for human Paired Box 6 (PAX6) (AID 2282956). Particulars: HepG2 CIS-FACTORIAL PAX6 reporter transcription, RNA readout; actives raise or lower the signal. An outline of the steps:
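Values derive from bidirectional curve fitting of reporter mRNA signal relative to DMSO. HepG2 cells bearing transfected cis-regulated MRTUs were exposed for 24 h; transcripts were read by RT-PCR and capillary electrophoresis.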

Experiment [2] can be described thus: ATG_PXRE_CIS: Attagene CIS-FACTORIAL HepG2 Assay for human Pregnane X Receptor Element (PXRE) (AID 2282957). As to conditions: HepG2 Attagene CIS-FACTORIAL PXRE reporter, mRNA; actives raise or lower the signal. The method, boiled down: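 Bidirectional activity, baselined to DMSO, derived from reporter mRNA fluorescence (RT-PCR plus capillary electrophoresis) in HepG2 cells bearing cis-promoter reporter units, 24 h exposure.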

Experiment [3] can be described thus: ATG_PPRE_CIS: Attagene CIS-FACTORIAL HepG2 Assay for human Peroxisome Proliferator-activated Response Element (PPRE) (AID 2282958). As to conditions: HepG2 PPRE cis-element reporter, Attagene transcription factor profiling; actives raise or lower the signal. The method, boiled down:
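HepG2 cells transiently transfected with multiplexed cis-element reporter units measure endogenous transcription factor activity. After 24 h compound exposure, reporter mRNA is quantified by RT-PCR, 6-FAM labeling, HpaI digestion and capillary electrophoresis; bidirectional fits are made against DMSO baseline.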

The nature of experiment [4]: ATG_RORE_CIS: Attagene CIS-FACTORIAL HepG2 Assay for human RAR-related Orphan Receptor Element (RORE) (AID 2282959). Particulars: HepG2 Attagene cis-factorial RORE reporter, mRNA; actives raise or lower the signal. The method, boiled down:
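HepG2 cells transiently transfected with multiple cis-element reporter transcription units, exposed to chemical for 24 h. Reporter mRNA quantified by RT-PCR, 6-FAM primer-extension labeling, HpaI digestion and capillary electrophoresis; bidirectional fit versus DMSO baseline.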

Experiment [5] can be described thus: ATG_Sox_CIS: Attagene CIS-FACTORIAL HepG2 Assay for human SRY-box transcription factor (SOX) (AID 2282960). Particulars: HepG2 Attagene cis-factorial SOX reporter, mRNA; actives raise or lower the signal. The method, boiled down: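 HepG2 cells transiently transfected with cis-element-driven multiple reporter transcription units, dosed 24 h; reporter mRNA measured by RT-PCR, FAM labelling, HpaI digestion and capillary electrophoresis. Bidirectional fit versus DMSO baseline.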

In experiment [6] the target is Transcription factor Sp1 (Homo sapiens) (UniProt P08047). The experiment can be described thus: ATG_Sp1_CIS: Attagene CIS-FACTORIAL HepG2 Assay for human Specificity Protein 1 (Sp1) (AID 2282961). As to conditions: HepG2 Sp1 cis-reporter transcription, actives raise or lower the signal. An outline of the steps: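 HepG2 cells transiently transfected with multiple reporter transcription units driven by cis-regulatory elements; Sp1-responsive reporter mRNA measured 24 h after dosing by RT-PCR and capillary electrophoresis fluorescence, fitted bidirectionally against DMSO baseline.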

A short description of experiment [7]: ATG_SREBP_CIS: Attagene CIS-FACTORIAL HepG2 Assay for human Sterol Regulatory Element Binding (SREBP) (AID 2282962). As to conditions: HepG2 Attagene cis-factorial SREBP reporter, mRNA; actives raise or lower the signal. An outline of the steps:
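Values derive from bidirectional curve fitting with DMSO as baseline. The underlying measurement is reporter mRNA from cis-element-regulated units in transiently transfected HepG2, quantified by RT-PCR and capillary electrophoresis after 24 h exposure.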

A short description of experiment [8]: ATG_TA_CIS: Attagene CIS-FACTORIAL HepG2 Assay for human TA Basal Promoter (AID 2282964). As to conditions: HepG2 Attagene CIS-factorial TA basal promoter reporter; actives raise or lower the signal. An outline of the steps:
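HepG2 cells transiently transfected with multiple reporter units under cis promoter elements, reporting endogenous transcription factor activity; this endpoint tracks the TA basal promoter as background control. Reporter mRNA after 24 h dosing measured by RT-PCR/capillary electrophoresis; bidirectional fits versus DMSO.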

The nature of experiment [9]: ATG_TCF_b_cat_CIS: Attagene CIS-FACTORIAL HepG2 Assay for human T-Cell-Factor with beta-catenin (TCF/b-cat) (AID 2282965). As to conditions: HepG2 TCF/beta-catenin cis-reporter transcription, actives raise or lower the signal. An outline of the steps: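 Endogenous transcription factor activity is captured through cis-promoter reporter constructs transiently introduced into human HepG2 liver cells. Induced reporter mRNA is measured after 24 h and fitted bidirectionally relative to DMSO.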

A short description of experiment [10]: ATG_TAL_CIS: Attagene CIS-FACTORIAL HepG2 Assay for human TAL Basal Promoter (AID 2282966).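 Note: background control endpoint measuring basal TAL promoter reporter mRNA not a specific factor.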 As to conditions: HepG2 Attagene cis-factorial TAL promoter reporter; actives raise or lower the signal. An outline of the steps: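 Human hepatoma HepG2 cells, transfected with promoter-regulated reporter units, were treated 24 h. Reporter transcript levels, measured through RT-PCR and capillary electrophoresis, were fitted for gain or loss relative to DMSO.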

Experiment [11] in a line: ATG_VDRE_CIS: Attagene CIS-FACTORIAL HepG2 Assay for human Vitamin D Receptor Element (VDRE) (AID 2282968). Particulars: HepG2 VDRE cis-reporter transcription, actives raise or lower the signal. The method, boiled down:
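Readout is VDRE-driven reporter mRNA reflecting endogenous factor activity in human HepG2 cells, sampled 24 h post-dose. Quantification used labelled RT-PCR products separated by capillary electrophoresis; bidirectional analysis relative to DMSO.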

Experiment [12] addresses Nuclear receptor subfamily 1 group I member 3 (Homo sapiens) (UniProt Q14994). The experiment can be described thus: ATG_CAR_TRANS: Attagene TRANS-FACTORIAL HepG2 Assay for human Constitutive Androstane Receptor (CAR) (AID 2282969; active = hit-call score of the fitted dose curve at least 0.9, where 1 is the maximum;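 note: activators raise reporter mRNA above DMSO so AC50 marks induction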). As to conditions: HepG2 Attagene TRANS-FACTORIAL CAR reporter. The method, boiled down:
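Signal is reporter mRNA induction relative to DMSO, measured 24 h after dosing by RT-PCR with fluorescent primer extension and capillary electrophoresis. Human HepG2 liver cells carried transiently transfected chimeric NR-Gal4/GAL4-UAS reporter constructs.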

For experiment [13], the target named is Estrogen receptor (Homo sapiens) (UniProt P03372). The experiment can be described thus: ATG_ERa_TRANS: Attagene TRANS-FACTORIAL HepG2 Assay for human Estrogen Receptor alpha (ERa) (AID 2282970; active = hit-call score of the fitted dose curve at least 0.9, where 1 is the maximum). Particulars: HepG2 Attagene TRANS ERa GAL4 reporter, mRNA. An outline of the steps: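 Signal derives from fluorescence of labelled reporter PCR fragments separated by capillary electrophoresis. HepG2 cells transiently carrying multiple GAL4-UAS reporter units were treated 24 hours, and induction above DMSO baseline was fitted as activity.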

For experiment [14], the target named is X-box-binding protein 1 (Homo sapiens) (UniProt P17861). The experiment can be described thus: ATG_Xbp1_CIS: Attagene CIS-FACTORIAL HepG2 Assay for human X-box Binding Protein 1 (XBP1) (AID 2282972). As to conditions: HepG2 XBP1 cis-element reporter, Attagene multiplex; actives raise or lower the signal. An outline of the steps: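 Human hepatoma HepG2, cis-element reporter system, 24 h treatment; mRNA quantified by RT-PCR/CE fluorescence; fit relative to DMSO.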

Experiment [15] can be described thus: ATG_GAL4_TRANS: Attagene TRANS-FACTORIAL HepG2 Assay for GAL4 (Internal Marker) (AID 2282976; active = hit-call score of the fitted dose curve at least 0.9, where 1 is the maximum). As to conditions: HepG2 Attagene TRANS GAL4 internal marker reporter. The method, boiled down: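 Liver HepG2 line bearing multiplexed GAL4-UAS reporter constructs; 24 h chemical treatment. Transcripts were quantified as fluorescent fragments on capillary electrophoresis after RT-PCR and HpaI cut, with activity fitted upward from DMSO.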

Experiment [16] deals with Signal transducer and activator of transcription 3 (Homo sapiens) (UniProt P40763). The experiment can be described thus: ATG_STAT3_CIS: Attagene CIS-FACTORIAL HepG2 Assay for human Signal Transducer and Activator of Transcription 3 (STAT3) (AID 2282963). As to conditions: HepG2, Attagene cis-factorial STAT3 reporter transcription; actives raise or lower the signal. The method, boiled down:
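Readout is reporter transcript quantified by RT-PCR and capillary electrophoresis, with 6-FAM primer extension and HpaI digestion. Total RNA is taken 24 h after dosing transiently transfected HepG2 carrying cis-regulated reporter units. Bidirectional fit against DMSO.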

Experiment [17] is described as follows: ATG_TGFb_CIS: Attagene CIS-FACTORIAL HepG2 Assay for human Transforming Growth Factor (TGF) (AID 2282967). Particulars: HepG2 Attagene CIS TGFb reporter, mRNA transcription; actives raise or lower the signal. An outline of the steps: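 HepG2 cells transiently transfected with cis-promoter-driven multiple reporter units measure endogenous TF activity; reporter mRNA quantified at 24 h by RT-PCR, FAM labeling, HpaI digestion and capillary electrophoresis. Bidirectional fit vs DMSO.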

Experiment [18] has as its target Steroid hormone receptor ERR1 (Homo sapiens) (UniProt P11474). The experiment can be described thus: ATG_ERRa_TRANS: Attagene TRANS-FACTORIAL HepG2 Assay for human Estrogen-Related Receptor alpha (ERRa) (AID 2282971; active = hit-call score of the fitted dose curve at least 0.9, where 1 is the maximum). As to conditions: HepG2 Attagene TRANS reporter, ERRa transactivation. An outline of the steps: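 Signal gain relative to DMSO for an ERRa-Gal4 chimeric receptor, read as reporter mRNA by RT-PCR/capillary electrophoresis. Human HepG2 liver cells, transient multiplex reporter transfection, 24 h chemical exposure.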

Experiment [19] can be described thus: ATG_M_19_TRANS: Attagene TRANS-FACTORIAL HepG2 Assay for M19 Transcription Factor (Internal Marker) (AID 2282974; active = hit-call score of the fitted dose curve at least 0.9, where 1 is the maximum). As to conditions: HepG2 Attagene TRANS-FACTORIAL M19 internal marker reporter. The method, boiled down:
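HepG2 cells transiently transfected with multiple GAL4-UAS reporter transcription units were exposed to chemicals for 24 h. Reporter mRNA was read by RT-PCR, 6-FAM primer extension, HpaI digestion and capillary electrophoresis; gain of signal fitted relative to DMSO.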

Inconclusive results are not listed. Calls of active or inactive are those of the source. Rule for the calls, unless noted: active = hit-call score of the fitted dose curve at least 0.9, where 1 is the maximum; inactive = score below 0.9.

X-box-binding protein 1 (Homo sapiens), sequence (P17861 whole entry, looked up): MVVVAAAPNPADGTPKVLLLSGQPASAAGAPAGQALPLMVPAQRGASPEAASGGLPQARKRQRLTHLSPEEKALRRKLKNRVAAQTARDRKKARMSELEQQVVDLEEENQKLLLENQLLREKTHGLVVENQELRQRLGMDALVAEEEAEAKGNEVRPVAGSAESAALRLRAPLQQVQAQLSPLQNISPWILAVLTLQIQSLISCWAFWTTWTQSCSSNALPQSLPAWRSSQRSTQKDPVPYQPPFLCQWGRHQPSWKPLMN
Transcription factor Sp1 (Homo sapiens), sequence (P08047 whole entry, looked up): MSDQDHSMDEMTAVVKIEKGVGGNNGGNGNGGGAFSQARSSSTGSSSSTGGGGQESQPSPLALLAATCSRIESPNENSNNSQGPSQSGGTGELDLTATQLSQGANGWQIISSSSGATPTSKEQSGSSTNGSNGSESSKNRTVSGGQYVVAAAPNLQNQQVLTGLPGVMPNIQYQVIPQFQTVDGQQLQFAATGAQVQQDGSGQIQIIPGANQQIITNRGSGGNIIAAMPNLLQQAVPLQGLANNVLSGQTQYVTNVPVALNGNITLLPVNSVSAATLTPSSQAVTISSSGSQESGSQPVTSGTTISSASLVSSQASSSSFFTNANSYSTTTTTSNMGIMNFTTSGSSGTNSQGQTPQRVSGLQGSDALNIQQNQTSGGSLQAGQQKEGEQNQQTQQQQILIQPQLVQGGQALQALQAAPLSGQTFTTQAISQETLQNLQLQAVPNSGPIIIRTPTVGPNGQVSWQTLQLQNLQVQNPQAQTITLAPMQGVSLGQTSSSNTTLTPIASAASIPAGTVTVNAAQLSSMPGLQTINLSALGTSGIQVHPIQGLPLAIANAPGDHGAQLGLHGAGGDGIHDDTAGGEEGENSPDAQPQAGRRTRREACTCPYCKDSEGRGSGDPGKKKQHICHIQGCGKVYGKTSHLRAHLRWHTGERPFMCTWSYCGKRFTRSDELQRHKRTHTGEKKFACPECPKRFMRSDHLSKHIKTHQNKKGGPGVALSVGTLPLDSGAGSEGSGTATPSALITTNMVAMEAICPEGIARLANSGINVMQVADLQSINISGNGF
Signal transducer and activator of transcription 3 (Homo sapiens), sequence (P40763 whole entry, looked up): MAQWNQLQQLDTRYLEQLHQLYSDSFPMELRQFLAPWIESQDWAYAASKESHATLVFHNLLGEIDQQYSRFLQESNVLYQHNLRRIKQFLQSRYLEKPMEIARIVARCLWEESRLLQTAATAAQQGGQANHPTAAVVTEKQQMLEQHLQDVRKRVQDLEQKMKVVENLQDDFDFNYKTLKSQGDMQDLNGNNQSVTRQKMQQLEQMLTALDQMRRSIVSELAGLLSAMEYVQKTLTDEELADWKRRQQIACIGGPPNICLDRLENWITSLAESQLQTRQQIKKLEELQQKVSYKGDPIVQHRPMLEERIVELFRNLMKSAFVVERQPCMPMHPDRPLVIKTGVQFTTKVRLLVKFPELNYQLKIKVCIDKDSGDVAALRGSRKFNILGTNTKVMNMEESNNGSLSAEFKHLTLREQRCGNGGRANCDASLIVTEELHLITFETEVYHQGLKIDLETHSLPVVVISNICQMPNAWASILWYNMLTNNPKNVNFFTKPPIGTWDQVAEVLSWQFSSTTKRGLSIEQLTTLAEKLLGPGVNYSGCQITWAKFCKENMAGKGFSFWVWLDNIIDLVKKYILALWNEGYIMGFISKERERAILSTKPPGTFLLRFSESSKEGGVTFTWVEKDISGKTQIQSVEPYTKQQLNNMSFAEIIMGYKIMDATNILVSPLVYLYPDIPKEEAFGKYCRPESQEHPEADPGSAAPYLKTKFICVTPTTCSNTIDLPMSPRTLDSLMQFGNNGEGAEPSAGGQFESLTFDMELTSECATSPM
Paired box protein Pax-6 (Homo sapiens), sequence (P26367 whole entry, looked up): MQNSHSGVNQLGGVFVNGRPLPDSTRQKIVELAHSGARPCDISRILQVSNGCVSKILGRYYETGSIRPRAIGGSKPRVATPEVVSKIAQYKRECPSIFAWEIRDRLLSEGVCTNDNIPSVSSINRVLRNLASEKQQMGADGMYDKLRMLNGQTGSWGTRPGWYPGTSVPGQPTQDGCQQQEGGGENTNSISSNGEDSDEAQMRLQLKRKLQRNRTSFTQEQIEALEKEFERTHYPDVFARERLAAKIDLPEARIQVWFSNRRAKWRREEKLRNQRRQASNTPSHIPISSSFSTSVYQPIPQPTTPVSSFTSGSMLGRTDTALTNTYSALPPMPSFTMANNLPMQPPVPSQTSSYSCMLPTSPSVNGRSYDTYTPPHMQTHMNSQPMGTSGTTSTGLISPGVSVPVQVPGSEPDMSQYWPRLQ
Estrogen receptor (Homo sapiens), sequence (P03372 whole entry, looked up, the tested form may be a part): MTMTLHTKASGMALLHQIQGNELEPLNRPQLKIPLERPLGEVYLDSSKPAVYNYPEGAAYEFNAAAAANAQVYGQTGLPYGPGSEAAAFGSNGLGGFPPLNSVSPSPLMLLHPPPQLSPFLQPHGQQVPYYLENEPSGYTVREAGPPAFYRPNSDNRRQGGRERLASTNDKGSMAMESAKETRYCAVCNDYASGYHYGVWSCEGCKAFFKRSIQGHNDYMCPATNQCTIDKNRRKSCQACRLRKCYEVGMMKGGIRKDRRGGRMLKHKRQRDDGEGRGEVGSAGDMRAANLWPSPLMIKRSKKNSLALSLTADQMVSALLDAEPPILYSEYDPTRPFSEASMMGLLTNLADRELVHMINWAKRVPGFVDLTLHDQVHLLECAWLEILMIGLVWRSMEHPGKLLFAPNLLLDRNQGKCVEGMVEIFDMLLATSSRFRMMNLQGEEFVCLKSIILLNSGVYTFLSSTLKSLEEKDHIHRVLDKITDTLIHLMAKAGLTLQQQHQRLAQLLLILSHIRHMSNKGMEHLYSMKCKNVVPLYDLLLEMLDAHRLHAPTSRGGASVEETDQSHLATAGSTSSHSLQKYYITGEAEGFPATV
Nuclear receptor subfamily 1 group I member 3 (Homo sapiens), sequence (Q14994 whole entry, looked up, the tested form may be a part): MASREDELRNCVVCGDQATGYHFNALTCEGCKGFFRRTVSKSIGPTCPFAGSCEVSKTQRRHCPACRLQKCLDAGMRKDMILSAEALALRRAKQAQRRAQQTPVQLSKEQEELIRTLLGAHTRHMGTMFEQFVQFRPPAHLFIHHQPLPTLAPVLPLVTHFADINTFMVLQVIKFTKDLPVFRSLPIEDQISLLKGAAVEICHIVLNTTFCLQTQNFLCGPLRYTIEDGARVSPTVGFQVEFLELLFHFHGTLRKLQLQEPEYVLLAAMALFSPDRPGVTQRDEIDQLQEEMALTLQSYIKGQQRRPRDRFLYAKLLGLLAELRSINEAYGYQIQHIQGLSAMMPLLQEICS
Steroid hormone receptor ERR1 (Homo sapiens), sequence (P11474 whole entry, looked up, the tested form may be a part): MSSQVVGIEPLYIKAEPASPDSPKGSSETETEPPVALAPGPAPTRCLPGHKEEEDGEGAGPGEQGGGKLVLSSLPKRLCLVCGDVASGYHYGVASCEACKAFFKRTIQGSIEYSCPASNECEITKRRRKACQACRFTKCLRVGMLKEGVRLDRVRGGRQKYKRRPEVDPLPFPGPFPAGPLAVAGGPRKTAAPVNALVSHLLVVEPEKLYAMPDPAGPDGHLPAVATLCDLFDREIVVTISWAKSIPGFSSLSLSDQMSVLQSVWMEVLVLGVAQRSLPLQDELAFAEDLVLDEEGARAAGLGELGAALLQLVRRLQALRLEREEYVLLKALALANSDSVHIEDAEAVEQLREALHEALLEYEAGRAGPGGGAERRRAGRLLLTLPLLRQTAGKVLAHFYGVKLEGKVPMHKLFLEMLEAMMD

Regarding `N#CCCNCCC#N`, the outcome in experiment [1], in experiment [2], in experiment [3], in experiment [4], in experiment [5] and in experiment [6] was inactive. Also, the compound was called inactive in experiment [7], in experiment [8], in [9], in experiment [10], in experiment [11] and in experiment [12]. Besides, the outcome in [13], in experiment [14] and in experiment [15] was inactive.

As to `CCCCOC(=O)C(C)OC(=O)CCC` (stereo unspecified), the compound was classed as inactive in experiment [1], in experiment [2], in [3], in experiment [4], in experiment [5] and in experiment [6]. The result in experiment [7], in experiment [16], in experiment [8], in [17], in experiment [11] and in experiment [18] was inactive. The compound was classed as inactive in experiment [14] and in [15].

Take `CC(O)COCC(C)O` (stereo unspecified): the call in [1], in [2], in experiment [3], in [4], in [5] and in experiment [6] was inactive. Moreover, the outcome in [16], in [8], in [9], in [10], in experiment [17] and in experiment [11] was inactive. The compound was called inactive in [13], in experiment [14], in experiment [19] and in experiment [15].

Consider `CC(CO)(CO)[N+](=O)[O-]`, for which the compound was called inactive in experiment [1], in [2], in [3], in experiment [4], in experiment [5] and in experiment [6]. Further, the compound was called inactive in experiment [7], in experiment [16], in experiment [8], in experiment [17], in experiment [11] and in experiment [13]. In addition, the compound was called inactive in experiment [14], in [19] and in [15].

Consider `CC1(C)CC(N)CC(C)(CN)C1` (stereo unspecified), for which the compound was classed as inactive in [1], in experiment [2], in [3], in [4], in [5] and in [6]. Also, the call in [7], in experiment [16], in [8], in experiment [9], in experiment [17] and in experiment [13] was inactive. For the same compound, the compound was called inactive in [14].

`CCC(=O)OCC=Cc1ccccc1`: the compound was called inactive in [1], in experiment [3], in experiment [4], in [5], in experiment [6] and in [7]. In addition, the call in experiment [16], in [8], in experiment [9], in experiment [10], in experiment [11] and in experiment [14] was inactive. Further, in experiment [15], the outcome was inactive. Further, in [2], the AC50 is 33.1 µM (active).

On to `CC(=O)OC(C)(C)C`, for which the compound was classed as inactive in experiment [1], in [2], in [3], in experiment [4], in experiment [5] and in [6]. Moreover, the result in experiment [7], in experiment [16], in experiment [8], in [9], in experiment [10] and in experiment [17] was inactive. Moreover, the result in [14], in [19] and in experiment [15] was inactive.

For the compound `CCCc1ccc(N)cc1`, the call in experiment [1], in [2], in experiment [3], in experiment [4], in experiment [5] and in experiment [6] was inactive. Further, the call in experiment [7], in [8], in experiment [9], in experiment [17], in experiment [11] and in experiment [13] was inactive. In addition, the compound was classed as inactive in experiment [14], in experiment [19] and in experiment [15].

As to `C[C@H](CCC(=O)O)[C@H]1CC[C@H]2[C@@H]3CC[C@@H]4C[C@H](O)CC[C@]4(C)[C@H]3CC[C@]12C`, the AC50 in experiment [1] is 27.5 µM (active); in experiment [2] it was 3.75 µM (active); in experiment [6], 168 µM (active); in [8], 25.3 µM (active); in [17], 43 µM (active); in experiment [11], 17.7 µM (active). Besides, the concentration at half-maximal activity (AC50) in [13] is 26.3 µM (active). The result in experiment [3], in experiment [4], in experiment [5], in [7], in experiment [16] and in experiment [10] was inactive. The compound was classed as inactive in [14].

Broadly, the AC50 is the concentration giving half of the maximal activity seen.

For the origin of these results see PubChem BioAssay (EPA / NIEHS).
